Data: PubChem BioAssay AID1863 (Southern Research Specialized Biocontainment Screening …, 2009)
About 480 (0.16%) of roughly 300,000 compounds were called active.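 The calls were made as follows: active = inhibition over 29.93%, a cutoff 3 SD above the screen mean, later confirmed by dose response; inconclusive = inhibition over 29.93% but no dose response follow-up; inactive = inhibition at most 29.93% or unconfirmed.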 The list is a sample of the results. Measured potencies and affinities stand elsewhere.

Test: inhibitors of PhoP regulon expression, primary screen, Salmonella Typhimurium, GFP reporter (AID 1863);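 also: 0% = low Mg2+ inducing control and 100% = high Mg2+ repressing control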
Settings: S. Typhimurium PhoP-regulated promoter GFP reporter, 4 h; at 50 µM; stronger effect = higher value

inhibition, inactive:
Cc1ccc(SC2=C(Sc3ccc(C)cc3)C(=O)c3ccccc3C2=O)cc1 4.97%
O=S1(=O)N=C(SCCO)c2ccccc21 -8.43%
CCn1c(SCC(=O)NCCc2ccccc2)nc2c([nH]c3ccccc32)c1=O -1.21%
CCCc1nc2ccc(NC(=O)NCCC(=O)OCC)cc2c(=O)n1Cc1cccc(Cl)c1 6.26%
O=C(NOC(=O)c1ccccc1F)c1ccc(OC(F)F)cc1 -1.76%
CCCCOC(=O)Cn1c2ccc(OC)cc2c2nc3ccccc3nc21 -30.4%
CCCCCCCCCCOC(=O)Cn1c(COc2ccccc2C)[n+](C)c2ccccc21 13.3%
CCCCc1n(CC(=O)c2ccc(Cl)cc2)c2ccccc2[n+]1C 7.69%
CCCCOC(=O)Cn1c(=O)n(CC(=O)OCCCC)c2ccccc21 1.46%
CCOC(=O)Cn1c(=N)n(CCOc2cccc(C)c2)c2ccccc21 -6.78%
CCCCCOC(=O)Cn1c(=O)oc2ccc(C)cc21 8.75%
Cn1c(COc2ccccc2O)[n+](C)c2ccccc21 19.1%
O=C(O)Cn1c(COc2ccc(Cl)cc2)nc2ccccc21 -9.39%
Cc1onc(-c2c(Cl)cccc2Cl)c1C(=O)Nc1ccc2c(c1)OCO2 5.51%
CN1CCN(NC(=S)NC2CCCCC2)CC1 2.99%
CC1(c2ccncc2)Nc2ccccc2-c2nc3ccccc3n21 (stereo unspecified) 4.56%
CC1CCCCC1NC(=O)CNC(=O)c1cccs1 (stereo unspecified) 0.65%
COC(=O)c1cc(OC)c(OC)cc1NC(=S)N1CCN(Cc2ccccc2)CC1 -2.33%
CCN(Cc1ccccc1)Cc1ccc(OCc2ccccc2)cc1 -0.23%
CC(=O)c1ccc(OCc2cc(C(=O)N3CCN4CCCC4C3)no2)cc1 (stereo unspecified) -1.66%
CCCCCOC(=O)Cn1c(=O)oc2ccccc21 5.08%
CCCCOC(=O)Cn1c(=N)n(CCC)c2ccccc21 8.26%
CCCCOC(=O)Cn1c(=O)oc2ccc(C)cc21 1.86%
CCCCCCOc1ccc(C(=O)O)cc1 -7.54%
CCN(CC)CCN1C(=O)c2ccccc2NC1c1cccc(F)c1 (stereo unspecified) -1.91%
CCN(c1ccc(NC(=O)COC(=O)/C=C/c2cccs2)cc1)C(C)C 1.21%
CCOc1ccc(S(=O)(=O)N(CCO)CCO)cc1-c1nc2c(C(C)(C)C)nn(C)c2c(=O)[nH]1 6.61%
OCCNCCCOc1ccc(Cl)cc1Br 9.05%
Cc1cc(Br)ccc1OCCNCc1ccccc1 5.75%
COCCNCCCOc1ccc(Br)cc1Cl 2.25%
COCCCNCCCOc1ccc(Cl)cc1Br 16.4%
CCc1cc(OCCCCNCc2ccccc2)ccc1Cl -6.28%
Clc1ccc(OCCCNCc2ccccc2)c2ccccc12 13.7%
O=C(COC(=O)c1ccncc1)NCc1ccccc1 -7.25%
CN(CC(=O)Nc1ccc(OC(F)(F)F)cc1)C1CCCCC1 9.36%
COc1cccc(NC(=O)CN(C)C(=O)c2ccc(-c3ccccc3Cl)o2)c1 -0.25%
COCc1cc(=O)[nH]c(-c2ccccc2)n1 9.5%
COc1ccc(/C=C2/SC(=O)N(CCC(=O)Nc3ccc(C)cc3)C2=O)cc1OC 1.5%
Clc1ccccc1OCCn1ccnc1 21.2%
Clc1ccccc1OCCCn1ccnc1 2.45%
c1ccc2cc(OCCCn3ccnc3)ccc2c1 -2%
Clc1ccc(OCCn2ccnc2)c(Cl)c1 26.6%
COc1ccc(Cc2noc(CN(C)CC3CCN(Cc4ccccc4)CC3)n2)cc1OC 0.81%
N#CCCN(C(=O)CSc1nc2nc(-c3cccs3)cc(C(F)(F)F)c2c(=O)[nH]1)c1ccccc1 -5.71%
CC(C)C(=O)NC(=S)Nc1ccccn1 1.05%
COc1ccc(-c2cc(C(=O)Nc3c(C)n(C)n(-c4ccccc4)c3=O)c3ccccc3n2)cc1 6.3%
O=C(O)CNC(=O)c1ccc(NC(=O)/C(=C/c2cccc([N+](=O)[O-])c2)NC(=O)c2ccco2)cc1 1.55%
COc1cc2nc(Nc3ccc(C)c(Cl)c3)nc(N)c2cc1OC -5.89%
Cc1ccc(Nc2nc(N)c3ccccc3n2)cc1C -7.22%
CCOC(=O)N1CCN(C(=O)c2ccc(C)c(S(=O)(=O)Nc3cccc(C)c3C)c2)CC1 -9.54%
Cc1nc(SC(C(=O)c2ccccc2)c2ccccc2)nc2ccccc12 (stereo unspecified) 5.08%
O=Cc1c(N2CCC3(CC2)OCCO3)nc2ccccn2c1=O -5.94%
COc1cccc2c(N/N=C/c3ccccc3)cc(C)nc12 -2.56%
COc1ccc(/C=N/Nc2cc(C)nc3ccc(Br)cc23)cc1 -2.21%
Cc1cc(N/N=C/c2ccc(O)cc2)c2cccc(C)c2n1 -15.4%
Cc1cc(N/N=C/c2ccc(N(C)C)cc2)c2ccccc2n1 5.73%
Cc1ccccc1NC(=O)NC1(C(=O)NCC2CCCO2)CCCCC1 (stereo unspecified) -0.07%
CC1CCCC(C)N1/N=C/c1ccccc1Br (stereo unspecified) -3.03%
CC1CCCC(C)N1/N=C/c1cccc(Br)c1 (stereo unspecified) -2.2%
CC1(C)NC(=O)N(CC(O)CN(c2ccccc2)S(=O)(=O)c2ccccc2)C1=O (stereo unspecified) -1.71%
Cc1ccc(C(=O)N/C(=C\c2ccco2)C(=O)NCc2cccnc2)cc1 2%
CC1(C)C(=O)Nc2ccccc2N1C(=O)Cn1ncc(Cl)c(Cl)c1=O 1.69%
O=C(Nc1cc(N2CCCCC2)ncn1)c1ccccc1 1.2%
COc1ccc(CCNC(=O)c2cc(COc3c(F)cccc3F)on2)c(OC)c1 6.23%
O=C(NC1CCCc2ccccc21)c1ccc([N+](=O)[O-])cc1 (stereo unspecified) -2.23%
O=[N+]([O-])c1ccccc1CNC1CCCc2ccccc21 (stereo unspecified) -9.02%
CNC(=O)c1cn(-c2ccc(Cl)cc2)c(=O)c2ccccc12 -7.59%
CO[C@@H]1[C@@H](OC(N)=O)[C@@H](O)C(Oc2ccc3c(O)c(NC(=O)c4ccc(O)c(CC=C(C)C)c4)c(=O)oc3c2C)OC1(C)C (stereo partly specified) 12.3%
Cc1c(O)ccc2c(O)c(NC(=O)c3ccc4c(c3)CCC(C)(C)O4)c(=O)oc12 -3.81%
CCC1=C(c2ccc(C)cc2)S(=O)(=O)N=C1N1CCC(C(=O)NCCCN2CCCCC2)CC1 -2.43%
Nc1cccc2nsnc12 -14.7%
COc1ccc(-n2nc3cc(N)c(Br)cc3n2)cc1 -2.59%
CCOC(=O)CCCNC(=O)CSc1nnc(-c2ccccc2)c(-c2ccccc2)n1 -8.06%
COC(=O)c1c(C)[nH]c(O)c1C=Nc1ccc(Oc2ccccc2)cc1 -5.37%
CO[C@H]1C=CO[C@@]2(C)Oc3c(C)c(O)c4c(O)c(c5c(nc6cc(C)ccn65)c4c3C2=O)NC(=O)C(C)=CC=C[C@H](C)[C@H](O)[C@@H](C)[C@@H](O)[C@@H](C)[C@H](OC(C)=O)[C@@H]1C -3.25%
CC(/C=C/c1ccccc1F)=N\NC(=O)c1cccc(F)c1 3.59%
O=S(=O)(NCC1CCCO1)c1ccc(NS(=O)(=O)c2ccc(F)cc2)cc1 (stereo unspecified) 0.92%
N#C/C(=C(/O)CSc1ncn[nH]1)c1nc2ccccc2[nH]1 6.19%
Fc1ccccc1/C=N/Nc1ccc(Cl)nn1 -8.24%
Cc1ccccc1/C=N/Nc1ccc(Cl)nn1 1.24%
C=CCN=C1CC(C)(C)C(C(=O)OC)C(O)=C1C(=O)CCC (stereo unspecified) -0.51%
COc1ccc(Cc2nnc(Nc3ccc(C)cc3)o2)cc1OC 1.4%
O=S(=O)(c1ccc2c(c1)OCCO2)N1CCN(Cc2ccc3c(c2)OCO3)CC1 -0.33%
CN1/C(=C\C=N\O)C(C)(C)c2ccccc21 -8.82%
c1csc(CNCc2ccncc2)c1 -5.07%
COc1ccccc1CNC(=S)NCc1ccc(F)cc1 -5.45%
Fc1ccc(CNCc2ccccc2Cl)cc1 5.07%
COc1cc(CNCCc2ccc(F)cc2)ccc1OCc1ccc(Cl)nc1 23.3%
COc1ccccc1CNCc1ccc(C)cc1 8.2%
Brc1ccc(CNCc2cccs2)cc1 10.4%
COc1ccc(NC(=O)COC(=O)CCCc2c[nH]c3ccccc23)cc1 -12.1%
Cc1cc(C)n(C(=O)Cn2nc(C)c(Cl)c2C)n1 3.42%
O=C(c1ccccc1F)N1CCN(S(=O)(=O)c2ccc3c(c2)OCCO3)CC1 6.03%
Cc1c(NC(=O)CSc2nnnn2-c2ccc(F)cc2)c(=O)n(-c2ccccc2)n1C -6.82%
O=C1NC(C(F)(F)F)(C(F)(F)F)N=C2SC=CN12 -6.31%
O=c1[nH]nc(-c2ccc(F)cc2)cc1Cc1ccc(F)cc1 -10.7%
O=C(Nc1cccc(Cl)c1)Nc1ccnc(-c2cccnc2)n1 5.1%
O=C(Oc1c(CN2CCOCC2)cc(Cl)c2cccnc12)c1ccc(F)cc1 29.7%
Oc1c(CN2CCN(c3ccccc3)CC2)cc(Br)c2cccnc12 4.78%
Oc1c(CN2CCN(c3ccccn3)CC2)cc(Cl)c2cccnc12 20.1%
CCOC(=O)N1CCN(Cc2cc(Cl)c3cccnc3c2O)CC1 -0.11%
